Data as given in PubChem BioAssay AID624330 (Southern Research Specialized Biocontainment Screening …, 2012).
The whole screen tested about 340,000 compounds, of which about 2,100 (0.62%) were called active.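 The calls were made as follows: active = first-screen hits whose inhibition reached a set limit at any dose in the follow-up dose series; inconclusive = inhibition above the set first-screen limit but never retested; inactive = the rest.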 The list is a sample of the results. Measured potencies and affinities stand elsewhere.

Target: Rac GTPase-activating protein 1 (Homo sapiens) (UniProt Q9H0H5)
Sequence (Q9H0H5 whole entry, looked up): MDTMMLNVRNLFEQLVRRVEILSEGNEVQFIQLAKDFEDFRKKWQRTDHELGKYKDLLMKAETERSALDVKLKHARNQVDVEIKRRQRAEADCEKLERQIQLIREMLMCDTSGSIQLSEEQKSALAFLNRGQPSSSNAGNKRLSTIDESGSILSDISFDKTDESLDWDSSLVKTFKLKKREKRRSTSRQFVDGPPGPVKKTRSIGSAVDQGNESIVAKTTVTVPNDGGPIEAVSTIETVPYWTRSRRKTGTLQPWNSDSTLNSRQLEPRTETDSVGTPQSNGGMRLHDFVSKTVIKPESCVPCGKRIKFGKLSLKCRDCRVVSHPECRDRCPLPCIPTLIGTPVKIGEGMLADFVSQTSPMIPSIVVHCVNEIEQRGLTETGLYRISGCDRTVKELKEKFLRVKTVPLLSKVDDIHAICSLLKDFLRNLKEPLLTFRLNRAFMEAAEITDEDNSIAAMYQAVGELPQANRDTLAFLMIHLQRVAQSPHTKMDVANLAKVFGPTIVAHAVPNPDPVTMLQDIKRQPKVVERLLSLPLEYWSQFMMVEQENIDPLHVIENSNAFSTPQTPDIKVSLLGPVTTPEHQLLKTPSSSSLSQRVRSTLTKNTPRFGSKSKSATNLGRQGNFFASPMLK
Experiment: blockers of MgcRacGAP-driven Rac1 GTP hydrolysis – biochemical, ADP Hunter fluorescence, primary and confirmatory, confirmation (AID 624330);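 also: fluorescence reports GDP produced by GAP-driven GTP hydrolysis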
Conditions: MgcRacGAP-stimulated Rac1 GTP hydrolysis, at 30 µM, stronger effect = higher value, GST-tagged Rac1 F28L mutant substrate

inhibition, inactive:
CC(NC(=O)C(C)N1CCN(Cc2ccccc2)CC1)c1ccccc1 (stereo unspecified) 4.7%
CC(NC(=O)C(C)N1CCN(Cc2ccccc2)CC1)c1ccc(F)cc1 (stereo unspecified) 4.63%
CCn1c(SCC(=O)Nc2cccc(F)c2)nc2c(c1=O)SC(C)C2 (stereo unspecified) 3.97%
Cc1ccc(-n2ccnc(SCC(=O)NC3CCCCC3)c2=O)cc1F 7.99%
Cc1ccc(O)c(NC(=O)c2cc(-c3cccs3)on2)c1 5.43%
O=C(Nc1cccc(Cl)c1)c1nc[nH]c1C(=O)NCCN(CCNC(=O)c1[nH]cnc1C(=O)Nc1cccc(Cl)c1)CCNC(=O)c1[nH]cnc1C(=O)Nc1cccc(Cl)c1 10.4%
O=C(c1cc(C2CC2)nn1-c1ccccc1)N1CCN(S(=O)(=O)c2ccc(F)cc2)CC1 4.93%
COc1cc2c(CCNC(C)=O)c[nH]c2cc1Cl 7.18%
COc1ccc2[nH]cc(CCNC(C)=O)c2c1 -0.52%
O=C(C1CCN(C2CCN(Cc3ccc4c(c3)CCO4)CC2)CC1)N1CCOCC1 3.51%
COc1ccc(CCNC(=O)C2CCN(S(=O)(=O)c3ccc(C)cc3)CC2)cc1OC -4.11%
COc1cccc(N(CC(=O)NC2CCCCC2)C(=O)Cn2nnc(-c3ccc(C)o3)n2)c1 -3.15%
Cc1ccsc1/C=N/NC(=O)c1cccc(S(=O)(=O)Nc2ccccc2Cl)c1 13.6%
CC(Cn1cncn1)C(=O)N1CCN(S(=O)(=O)c2ccccc2)CC1 (stereo unspecified) 5.09%
CC(OC(=O)c1cccc(N2C(=O)c3ccccc3C2=O)c1)C(=O)Nc1ccc(N(C)C)cc1 (stereo unspecified) 5.16%
Cc1csc(=O)n1CC(=O)OC(C)C(=O)Nc1cccc(Cl)c1 (stereo unspecified) 5.89%
Cc1csc(=O)n1CC(=O)OC(C)C(=O)Nc1ccc(F)c(F)c1F (stereo unspecified) 7.87%
CC(=O)Nc1ccc(NC(=O)C(C)OC(=O)CCN=C2NS(=O)(=O)c3ccccc32)cc1 (stereo unspecified) 7.31%
Cc1ccc(-n2c(Cc3cccn3C)nnc2SCC(=O)N2CCc3ccccc32)cc1 19%
CCN(Cc1ccccc1)C(=O)C1CCN(Cc2ccc(SC)cc2)CC1 23.2%
CSc1ccc(CN2CCCCCC2)cc1 18.5%
CSc1ccc(/C=N/N2CCN(Cc3ccccc3Cl)CC2)cc1 0.33%
COc1cc(OC)c(OC)cc1CN1CCN(Cc2cccn2C)CC1 31.5%
COc1cc(OC)c(OC)cc1CN1CCN(c2ccc(F)cc2)CC1 10.3%
CCN(Cc1ccccc1)C1CCN(Cc2ccccc2)CC1 -17.1%
COc1ccccc1CN1CCCCCC1 24.6%
COc1cc(OC)c(OC)cc1CN1CCN(c2ccccc2OC)CC1 19.5%
Cc1noc(C)c1COC(=O)c1ccccc1Sc1ccccc1C#N 3.85%
CCOc1ccc(CCN2C(=S)N([C@@H](CC(C)C)CN3CCCC3CN3C(=S)NC[C@@H]3Cc3ccc(O)cc3)C[C@@H]2Cc2ccc(O)cc2)cc1 (stereo partly specified) 10.2%
O=C(OC(C(=O)NCc1ccccc1)c1ccccc1)c1ccco1 (stereo unspecified) 5.58%
Cc1cccn2cc(CNS(=O)(=O)c3cccc(F)c3)nc12 7.85%
O=C(CCc1nc2ccccc2[nH]1)N1CCN(C(=O)c2ccco2)CC1 -2.14%
CCC(C)[C@H](NC(=O)NCc1ccc(OC)c(OC)c1)C(=O)O (stereo partly specified) 11.4%
Cc1ccc2nc(SCc3nnc(-c4ccccc4)o3)[nH]c2c1 12.2%
CCOC(=O)C1(Cc2ccccc2C)CCCN(C(=O)c2ccc3nccnc3c2)C1 (stereo unspecified) 7.5%
CCN(c1ccccc1)S(=O)(=O)c1ccc(C(=O)NCCCN2CCOCC2)cc1 8.29%
O=C(NNC(=O)c1ccccc1[N+](=O)[O-])c1ccc(NC(=O)c2ccccc2)cc1 12.4%
O=C(N/C=C\n1cnc2cc(C(F)(F)F)ccc21)c1ccc([N+](=O)[O-])cc1 6.01%
CS(=O)(=O)c1ccc(Cl)c(NC(=O)CN2CCN(C(=O)c3cccs3)CC2)c1 3.52%
c1ccc(N2CCN(c3nc4ccccc4n4nnnc34)CC2)cc1 2.04%
O=C(NCc1cccc(F)c1)C1CCC(=O)N(CCc2cccc(F)c2)C1 (stereo unspecified) 0.03%
COc1cccc(C(CC(=O)NCc2ccco2)NS(=O)(=O)c2ccc(C)cc2)c1OC (stereo unspecified) 2.02%
O=C(COC(=O)c1ccccc1C(=O)c1ccc(Cl)cc1)NCC1CCCO1 (stereo unspecified) 3.71%
COc1ccc(S(=O)(=O)N2CCN(Cc3ccccc3OC)CC2)cc1 11.4%
COc1ccccc1CN1CCSCC1 23.4%
O=C(Nc1ccccc1)Nc1nncs1 9.87%
O=c1[nH]n(-c2ccc(Cl)cc2)c2ncccc12 31.6%
O=c1[nH]n(-c2ccc(F)cc2)c2ncccc12 15.2%
Cc1cs/c(=N\N=C\c2ccccc2)n1Cc1ccco1 7.87%
CC(C)=N/N=c1\scc(C)n1Cc1ccco1 6.39%
C[C@H](CO)N1C[C@H](C)[C@@H](CN(C)C(=O)Nc2ccc(C(F)(F)F)cc2)Oc2c(NC(=O)CCC(F)(F)F)cccc2C1=O 3.3%
Cc1cccc(C(=O)c2cn[nH]c2-c2ccc(C)cc2O)c1 4.53%
Cc1ccc(CNC(=O)C(=O)NCCC2CCCCN2S(=O)(=O)c2ccccc2)cc1 (stereo unspecified) 9.49%
Cc1ccccc1CNC(=O)CCn1nc(C)c2c(C)n(-c3ccccc3)nc2c1=O 13.3%
O=C(COc1ccccc1)NC(=S)Nc1cccc2c(O)cccc12 17.9%
O=C(NC(=S)Nc1cccc2ncccc12)c1ccco1 -0.13%
CCCC(=O)NC(=S)Nc1ccccc1F 5.15%
O=C(NC(=S)Nc1cccc2cc(O)ccc12)c1ccco1 23.9%
CCc1noc(C)c1C(=O)Nc1cccc2ncccc12 3.52%
O=C(COC(=O)Cc1ccc(Cl)cc1)NCc1cccs1 6.22%
COC(=O)c1ccccc1COn1c(=O)c(C)[n+]([O-])c2ccccc21 6.87%
COc1ccc(N2CCc3c(C)nc(SC)nc32)cc1 2.67%
CSc1nc(C)c2c(n1)N(c1ccc(F)cc1)CC2 11.7%
Cc1ccc(Cl)cc1N1CCN(S(=O)(=O)N2CCCCC2)CC1 8.42%
CN(c1ccccc1)S(=O)(=O)c1cccc(C(=O)NCc2ccccc2)c1 5.13%
CN(C)S(=O)(=O)c1cccc(C(=O)NCCc2ccccc2)c1 10.5%
CC(C)(C)NC(=O)C(c1ccccn1)N(C(=O)c1csnn1)C1CCCCC1 (stereo unspecified) 2.75%
CCOC(=O)C1(Cc2ccccc2)CCN(Cc2csc(C(C)=O)c2)CC1 3.47%
O=C(CC(c1ccccc1)c1ccccc1)Nc1ccc(C(=O)O)cc1 13.2%
CC(=O)c1ccc(NC(=O)CCCC(=O)c2ccccc2)cc1 8.95%
O=C(CCCC(=O)c1ccccc1)Nc1ccc(F)cc1 4.81%
CC(=O)Nc1ccc(NC(=O)CC(c2ccccc2)c2ccccc2)cc1 11.3%
Cc1c(OCC(=O)N[C@@H](CSCc2ccccc2)C(=O)O)ccc2c3c(c(=O)oc12)CCC3 4.52%
CC(=O)c1cccc(-c2ccc3c(=O)[nH]c(Nc4ccccc4)cc3c2)c1 0.61%
COc1cc(-c2cc(-c3ccccc3)nc(SCC(=O)Nc3nccs3)c2C#N)cc(OC)c1OC -0.01%
CCS(=O)(=O)Nc1cccc(C2=NN(S(=O)(=O)c3ccc(C)cc3)C(c3cccs3)C2)c1 (stereo unspecified) -1.77%
CN1OC[C@@H]2CN(C(=O)CCc3ccccc3)[C@H](c3cccc(-c4ccc(C#N)cc4)c3)C[C@@H]21 4.81%
O=C(N1CCOCC1)N1CCN(C(c2ccccc2)c2ccccc2)CC1 5.11%
CC(C)Cc1nc(SCC(=O)NCC2CCCO2)c2c(=O)n(C)c(=O)n(C)c2n1 (stereo unspecified) 5.52%
COc1cccc(N2CCN(S(=O)(=O)c3ccc4ccccc4c3)CC2)c1 -3.05%
Cc1cc(C)c(C)c(S(=O)(=O)N2CCN(C)CC2)c1C 9.5%
Cc1ccc(S(=O)(=O)N2CCN(CC(=O)N3CCOCC3)CC2)cc1 6.79%
Cc1cc(C)c(C)c(S(=O)(=O)N2CCN(c3ccccn3)CC2)c1C 6.39%
CC(=O)c1ccc(N2CCN(S(=O)(=O)c3ccc4ccccc4c3)CC2)cc1 1.69%
Cc1ccc(N2CCN(S(=O)(=O)c3ccc(C)cc3)CC2)cc1 8.85%
Cc1ccc(C(=O)O)cc1S(=O)(=O)N1CCC(C(=O)O)CC1 3.35%
Cc1cc(C)c(C)c(S(=O)(=O)N2CCC(C(=O)N3CCN(c4ccc(F)cc4)CC3)CC2)c1C 3.44%
CCOc1cc(/C=C(\C#N)C(=O)Nc2ccccc2C(=O)O)ccc1OC(=O)c1ccc(C)cc1 12.7%
CCOC(=O)C1=C(N)n2c(s/c(=C\c3cccnc3)c2=O)=C(C#N)C1c1cccnc1 (stereo unspecified) 9.67%
CCOc1ccc(NC(=O)CN2CC(c3ccccc3)CC2=O)cc1 (stereo unspecified) 1.86%
CSc1cc(N2CCOCC2)nc(-c2ccccc2Cl)n1 2.89%
